Results on 34 compounds are retold here after PubChem BioAssay (NCATS).

Each structure is given as a SMILES string. Several values for one entry are separate records, joined by “and”; a condition that tells them apart may be missing. Equal entries are not always repeated. Inconclusive results are not listed. Values without a mark were called inactive. Activity calls are given as the source filed them. Calls come from the whole dose curve; as a rule, active = well fitted curve in the direction sought with a large enough effect; inconclusive = small, poorly fitted or top-dose-only effect, or another doubt; inactive = no such curve, though single readings can be large; an effect the other way counts as inactive or inconclusive.

The subject of assay [1] is KB-3-1. Kind of assay: Cytotoxic Profiling of Annotated Libraries Using Quantitative High-Throughput Screening (AID 1296008). Note: nearly all actives have a fitted effect of over 60% in size. As to conditions: Five cell lines viability, CellTiter-Glo ATP luminescence, 48-72 h; max response: active compounds read low. Put shortly:
(§1)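 Cells exposed to compounds for 48 or 72 hr at 37 degrees Celsius. Viability read as ATP-coupled luminescence with CellTiter-Glo after 10 min at room temperature.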
In general terms: Cellular ATP, detected with luciferase, serves as a proxy for viable cell number.

Assay [2] deals with NIH3T3. The assay is described as above. To be noted: Five cell lines viability, CellTiter-Glo ATP luminescence, 48-72 h; max response: active compounds read low. The method, boiled down: as §1
For assay [3], the system named is C33A. The experiment in a line: Primary qHTS to identify gynecologic anti-cancer compounds using libraries of approved drugs and bioactive compounds (AID 1345084). Note: nearly all actives have a fitted effect of over 55% in size. To be noted: Gynecologic cancer cell panel viability, ATPlite luminescence, 48 h; series mostly up to 57.5 µM. The method, boiled down: (§2)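 Cytotoxicity screen measuring ATP content by luciferase luminescence. Each compound is applied at five concentrations for 48 h at 37 C with 5% CO2.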
(In general: qHTS replaces the single test concentration by a dilution series.)

Assay [4] relates to CAOV3. The description is as above. To be noted: Gynecologic cancer cell panel viability, ATPlite luminescence, 48 h; series mostly up to 57.5 µM. Put shortly: as §2
Assay [5] has as its system CASKI. Described as above. To be noted: Gynecologic cancer cell panel viability, ATPlite luminescence, 48 h; series mostly up to 57.5 µM. Put shortly:
as §2

Assay [6] relates to HeLa. Described as above. To be noted: Gynecologic cancer cell panel viability, ATPlite luminescence, 48 h; series mostly up to 57.5 µM. The method, boiled down:
as §2

Assay [7] relates to Hek293T. The assay is described as above. To be noted: Gynecologic cancer cell panel viability, ATPlite luminescence, 48 h, control line for the selectivity index; series mostly up to 57.5 µM. The method, boiled down: as §2
Assay [8] deals with JEG-3. The description is as above. To be noted: Gynecologic cancer cell panel viability, ATPlite luminescence, 48 h; series mostly up to 57.5 µM. Put shortly: as §2
The test system of assay [9] is OV90. Described as above. As to conditions: Gynecologic cancer cell panel viability, ATPlite luminescence, 48 h; series mostly up to 57.5 µM. Put shortly: as §2
For assay [10], the system named is PA-1. Described as above. As to conditions: Gynecologic cancer cell panel viability, ATPlite luminescence, 48 h; series mostly up to 57.5 µM. The method, boiled down:
as §2

Assay [11] relates to Es-2. Described as above. To be noted: Gynecologic cancer cell panel viability, ATPlite luminescence, 48 h; series mostly up to 57.5 µM. The method, boiled down: as §2
% is set by controls: 0 for no effect and ±100 for the full control effect; potency is the fitted concentration of half-maximal effect.

On to `O=C1C(c2[nH]c3ccc(S(=O)(=O)O)cc3c2O)=Nc2ccc(S(=O)(=O)O)cc21`, for which, in [1], the max response was 3.94% and -6.29%.

In the case of `C[C@H](CSC(=O)c1ccccc1)C(=O)N1C[C@@H](Sc2ccccc2)C[C@H]1C(=O)O`, the max response in assay [1] is -1.05%.

Regarding `C=C1C(=O)O[C@@H]2C[C@H](C)[C@@H]3CC(=O)[C@H](O)[C@@]3(C)C[C@H]12`, the call in assay [1] was inactive. For the same compound, the max response in [2] is -22.8%. Moreover, the Potency entry in assay [3], in [4], in [5], in assay [6], in [7] and in [8] was “inactive” throughout. Further, in assay [9], the Potency result was “inactive”. In addition, in assay [10], the Potency is 25.1 µM (active).

`COC(C)=O`: in assay [1], the max response was -9.47%.

For `CCN(CC)C(=O)c1ccc(Nc2nc(OCC3CCCCC3)c3[nH]cnc3n2)cc1`, the Potency in assay [1] is 14.6 µM (active); in assay [2] it was 10.3 µM (active); in assay [6] it was 28.2 µM (active). Also, the Potency entry in assay [3], in assay [11], in assay [7], in [8] and in assay [9] was “inactive” in each case.

`O=C(O)CC(O)(CC(=O)O)C(=O)O`: the max response in [1] is -1.69%.

On to `CCC(c1ccccc1)c1noc(CCN(CC)CC)n1` (stereo not drawn), for which, in assay [1], the max response was -6.24%.

For `COc1cc([C@@H]2c3cc4c(cc3C(O[C@@H]3O[C@@H]5COC(c6cccs6)O[C@H]5[C@H](O)[C@H]3O)C3COC(=O)[C@@H]32)OCO4)cc(OC)c1O` (stereo partly drawn), in assay [1], the Potency was 3.66 µM (active).

Regarding `C=C1C(=O)OC2C3=C(C)C(=O)CC3C(C)CC(O)C12` (stereo not drawn), the figures for the max response in assay [1] and in [2] were 9.21% and -16.4%, respectively. The Potency entry in assay [3], in assay [4], in [5], in assay [11], in [6] and in [7] was “inactive” throughout. In addition, the Potency entry in [8], in assay [9] and in assay [10] was “inactive” in each case.

Regarding `C=C1C(=O)O[C@H]2C1CCC(C)=C1C(=O)C=C(C)[C@@]12O` (stereo partly drawn), the max response in assay [1] is -10.7%; in assay [2], -6.36%. Also, the Potency result in assay [3], in assay [4], in assay [5], in [11], in assay [6] and in assay [7] was “inactive” in each case. Besides, the Potency result in [8], in [9] and in assay [10] was “inactive” throughout.

As for `CC#CCC(C)[C@H](O)/C=C/[C@@H]1[C@H]2c3cccc(CCCC(=O)O)c3O[C@H]2C[C@H]1O` (stereo partly drawn), the max response in assay [1] was -28.3%.

In the case of `CO[C@H]1C[C@H](O[C@H]2[C@H](C)O[C@@H](O[C@@H]3/C(C)=C/C[C@@H]4C[C@@H](C[C@]5(C=C[C@H](C)[C@@H](C6CCCCC6)O5)O4)OC(=O)[C@@H]4C=C(C)[C@@H](O)[C@H]5OC/C(=C\C=C\[C@@H]3C)[C@]54O)C[C@@H]2OC)O[C@@H](C)[C@@H]1O`, the Potency in [1] is 20.6 µM (active).

As for `CC1=C(C(=O)OCCN(Cc2ccccc2)c2ccccc2)C(c2cccc([N+](=O)[O-])c2)C(P2(=O)OCC(C)(C)CO2)=C(C)N1` (stereo not drawn), the max response in assay [1] is 26.8%.

Take `CS(=O)(=O)NC(=O)CCC/C=C\C[C@H]1C(=O)C[C@@H](O)[C@@H]1/C=C/[C@H](O)COc1ccccc1`: the max response in assay [1] was -12.3%.

Consider `CC(CN1c2ccccc2Sc2ccc(S(=O)(=O)N(C)C)cc21)N(C)C` (stereo not drawn), for which, in assay [1], the max response was -2.65%.

As to `CC(=O)O[C@@H]1[C@H](O[C@@H]2O[C@@H](CO)[C@H](O)[C@H]2O)[C@@H](O[C@@H]2O[C@@H](C)[C@H](O[C@@H]3OC[C@@H](O)[C@H](O)[C@H]3O)[C@@H](O)[C@H]2O)[C@H](OC(=O)[C@]23CCC(C)(C)C[C@H]2C2=CCC4[C@@]5(C)CC[C@H](O[C@@H]6O[C@H](C(=O)O)[C@@H](O)[C@H](O)[C@H]6O[C@@H]6O[C@H](CO)[C@H](O)[C@H](O)[C@H]6O)[C@@](C)(C=O)C5CC[C@@]4(C)[C@]2(C)C[C@H]3O)O[C@@H]1C` (stereo partly drawn), the figures for the max response in [1] and in assay [2] were 8.09% and -0.852%, respectively. For the same compound, the activity change, negative = cytotoxicity in assay [3] is -10.4% [at 6.55 µM]; in assay [4] it was -10.3% [at 6.55 µM]; in assay [5], -9.38% [at 6.55 µM]; in assay [6], 10% [at 6.55 µM]; in assay [8], 6.34% [at 6.55 µM].

As for `CCCCCCCCCCCCCCCC(=O)O[C@@H]1CC(C)=C(/C=C/C(C)=C/C=C/C(C)=C/C=C/C=C(C)/C=C/C=C(C)/C=C/C2=C(C)C[C@@H](OC(=O)CCCCCCCCCCCCCCC)CC2(C)C)C(C)(C)C1`, the max response in assay [1] was -27.5%.

As for `CC(=O)O[C@H]1CC[C@@]2(C)C(=CC[C@@H]3[C@@H]2CC[C@]2(C)C(c4cccnc4)=CC[C@@H]32)C1`, the max response in assay [1] was 0.542%.

Turning to `CCOC(=O)Nc1ccc2c(c1)N(C(=O)CN(C)C)c1ccccc1CC2`, in [1], the max response was -13.4%.

As to `COc1cc(C[C@@H]2NCCc3cc(O)c(O)cc32)cc(OC)c1OC`, the max response in assay [1] is -8.11%.

As for `O=C(Cn1c(=O)sc2ccc(Cl)cc21)N1CCN(CCO)CC1`, in [1], the max response was 2.82%.

As for `C=C[C@]1(C)C[C@H](O)[C@H]2C(=C)C(=O)O[C@@H]2[C@H]1C(=C)CO`, in assay [1], the compound was classed as inactive. In assay [2], the max response is -30%. Also, the Potency result in [3], in assay [4], in assay [5], in assay [11], in assay [6] and in assay [7] was “inactive” throughout. Besides, the Potency result in [8], in [9] and in assay [10] was “inactive” in each case.

`CCCCCCCC/C=C\CCCCCCCC(=O)OC[C@@H](O)[C@H]1OC[C@H](O)[C@H]1O`: in assay [1], the max response is -11.7%.

Take `Cc1ccccc1CNc1ncnc2c1ncn2[C@@H]1O[C@H](CO)[C@@H](O)[C@H]1O`: the max response in [1] is -19%.

For `Cc1ccc(NC(=O)N2CCN(c3nc(N)nc4sc(-c5cccnc5)nc34)CC2)cc1`, the max response in assay [1] is -18.9%. Also, the Potency in assay [2] is 2.91 µM (active). Further, the Potency entry in [3], in [5], in [11], in assay [6], in assay [7] and in [8] was “inactive” each time. Moreover, in [9], the Potency result is “inactive”.

Take `CCOc1ccc(N=C(C)Nc2ccc(OCC)cc2)cc1`: the max response in assay [1] was -26.1%.

Regarding `C[C@@H]1C[C@H]2C3C[C@H](F)C4=CC(=O)C=CC4(C)[C@@]3(F)[C@@H](O)CC2(C)[C@@]1(O)C(=O)COC(=O)C(C)(C)C` (stereo partly drawn), the max response in [1] was 27.2%.

For `CC(=O)O[C@H]1C[C@@H]2CC[C@@H]3[C@H](CC[C@@]4(C)[C@H]3C[C@H](N3CC[N+](C)(C)CC3)[C@@H]4OC(C)=O)[C@@]2(C)C[C@@H]1N1CC[N+](C)(C)CC1`, the max response in assay [1] was -0.194%.

Turning to `CN(C)Cc1ccccc1`, in assay [1], the max response is -10.5%.

With `COCc1c(Cl)ccc2c1CC[C@H]2c1ncc[nH]1`, the max response in [1] was -11.1%. In assay [9], the Potency entry is “inactive”.

Take `C=C1CC[C@@H]2[C@](C)(CO)[C@H](O)CC[C@@]2(C)[C@@H]1CC(=O)C1=CCOC1=O`: the max response in assay [1] is -15.5%. Further, the Potency entry in assay [3], in [7] and in [9] was “inactive” each time.

`CC(=O)O[C@H]1CC[C@]2(C)[C@H]3CC[C@]4(C)Oc5oc(C)cc(=O)c5C[C@H]4[C@]3(C)CC[C@H]2C1(C)C`: in [1], the compound was classed as inactive. Besides, the Potency result in [3], in assay [5], in [11], in assay [6], in assay [7] and in assay [8] was “inactive” each time. The Potency entry in assay [9] and in assay [10] was “inactive” throughout.

For `CN(C)CCN(Cc1ccc(-c2ccc(CNCCc3ccccc3)cc2)cc1)C(=O)CCC1CCCC1`, the Potency in [1] is 4.61 µM (active); in [2], 4.11 µM (active); in assay [4], 5.62 µM (active); in assay [8] it was 25.1 µM (active); in assay [9] it was 22.4 µM (active).

Turning to `CC(=O)CC(=O)Nc1ccc(Cl)c(C(F)(F)F)c1`, the Potency in assay [1] was 23.1 µM (active). In addition, the Potency result in [3], in [5], in assay [11], in assay [6], in [7] and in [8] was “inactive” in each case. Also, the Potency entry in assay [9] and in [10] was “inactive” each time.
